TDP1 cell noCPT: qHTS for Inhibitors of human tyrosyl-DNA phosphodiesterase 1 (TDP1): qHTS in cells in absence of CPT. 420,000 compounds, 15% hits. DT40 Tdp1-/- hTDP1 cells, no CPT, ATP luminescence, 48 h. Potency, µM (highest dose often 46.2 µM), without a hit: top-dose activity change, negative = growth inhibition, actives largely listed as inhibitors. AID 686978, 2013; further: potency means the concentration at half of the fitted maximal effect; nearly all actives have a fitted effect of over 55% in size
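Chicken DT40 Tdp1-/- cells complemented with human TDP1, screened without camptothecin (DMSO vehicle only), 400 cells/well. Compounds pin-transferred, cells incubated at 37 °C for at least 48 hr. Growth read as ATP-dependent luminescence (CellTiter-Glo, 30 min at RT).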
HT1080NT lethal: kills 2HG-producing HT-1080-NT fibrosarcoma cells; Potency, µM (series often up to 46.1 µM), for inactives: at the top dose activity, negative = less viability, usual class: cytotoxic; 360,000 compounds, 1.6% hits; AID 686970; HT-1080-NT fibrosarcoma viability, CellTiter-Glo ATP luminescence, 48 h;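 further: NT is the 2HG producing partner of a matched IDH1 knockdown line; potency means the concentration at half of the fitted maximal effect; 0% = DMSO-treated cells and -100% = media-only wells without cells; nearly all actives have a fitted effect of over 55% in size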
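Viability of the 2HG-overproducing fibrosarcoma line after 48 hours of compound exposure at 37 degrees C was determined by luminescence with CellTiter-Glo, and concentration-effect curves were then fitted and categorized.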
IL-1B inflam inh: inflammasome signaling inhibition, IL-1 beta readout; activity change, % at 57.5 µM; 360,000 compounds, 4.7% hits; THP-1 LPS/ATP IL-1B secretion, AlphaLISA, 16 h; active compounds read low; in the data active means activity change below about -50%; inconclusive means mostly about -30% to -49%
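THP-1 cells pretreated 1 hr with compounds (up to 57.5 uM final), then stimulated with LPS (250 ng/mL final) plus ATP (1.25 mM final); secreted IL-1B measured by AlphaLISA after 16 hr, decreased signal indicating inhibition.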
DT40 TDP1 CPT: growth inhibition of DT40 Tdp1-/-;hTDP1 cells with camptothecin (screen for TDP1 inhibitors); Potency, µM (top dose mostly 46.2 µM), inactives show at the top dose activity change, negative = growth inhibition, usual class: inhibitors; 420,000 compounds, 12% hits; chicken DT40 Tdp1-/-;hTDP1 cells + 20 nM CPT, ATP luminescence, 48 h; further: potency means the concentration at half of the fitted maximal effect; nearly all actives have a fitted effect of over 55% in size
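Chicken DT40 Tdp1-/- cells complemented with human TDP1, 400 cells/well, exposed to compounds plus 20 nM camptothecin for at least 48 h at 37 C; viability read as ATP content by CellTiter-Glo luminescence.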
ELG1 DNA repair: blocks ELG1-dependent DNA repair in HEK293T cells; AID 504467; 330,000 compounds, 2.3% hits; Potency, µM (series often up to 46.1 µM), for the others: at the highest dose activity change, negative = inhibition, hits mostly inhibitors; HEK293T ELG1-luciferase reporter, luminescence, 16 h; DNA damage induced by 5-fluorouridine; further: potency means the concentration at half of the fitted maximal effect; nearly all actives have a fitted effect of over 55% in size
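In this reporter screen, reduction of luminescence relative to DMSO vehicle indicated activity. Compounds and 5-fluorouridine were added together to 2,000 cells per well, incubated for 16 hr at 37 °C, then developed with ONE-Glo.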
HT1080 IDH1KD tx: toxicity to HT-1080 IDH1 knockdown cells (counter line); HT-1080 IDH1 knockdown viability, ATP luminescence, 48 h; Potency, µM (highest dose often 46.1 µM), for inactives: top-dose activity, negative = toxicity, most hits filed as cytotoxic; 360,000 compounds, 2% hits;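 further: potency means the concentration at half of the fitted maximal effect; 0% = DMSO wells and -100% = cell-free medium wells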
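IDH1KD HT-1080 cells, 750/well, RPMI + 5% FBS; compound pinned after 2 h settling; 48 h, 37 °C; CellTiter-Glo luminescence; % activity normalised to DMSO and no-cell wells; curves fitted, classed by r2 and efficacy.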
An asterisk follows results filed as active; i = inactive; ? = inconclusive; nt = not tested or not shown; ! = repeats disagree; [ ] = another dose, or the depositor's remark. In the library only some 19% were active in any assay of this set; here they are far more common. Unless noted, the call rests on the fitted dose curve; in most records, active means well fitted curve in the direction sought with a large enough effect; inconclusive means small, poorly fitted or top-dose-only effect, or another doubt; inactive means no such curve, though single readings can be large; an effect the other way counts as inactive or inconclusive. Unless noted, on the % scale 0 is the no-effect control and ±100 the full control effect.

SMILES | TDP1 cell noCPT | HT1080NT lethal | IL-1B inflam inh | DT40 TDP1 CPT | ELG1 DNA repair | HT1080 IDH1KD tx
COc1ccc(C(NC(=O)c2cccnc2)c2cc(Cl)c3cccnc3c2O)cc1OC (stereo not drawn) | 18µM* | 21µM* | 94 | 18µM* | ? | 12µM*
Cc1cccc(C(=O)OCc2cc(=O)n3nc(C4CC4)sc3n2)c1 | -8% | nt | nt | -4% | nt | nt
O=C(NCc1nnnn1-c1ccc(Cl)cc1)C(=O)c1c[nH]c2ccccc12 | -25% | -3% | -14 | -2% | nt | -2%
Cc1ccc2cccc(NC3OC(=O)c4ccccc43)c2n1 (stereo not drawn) | 0% | -1% | 25 | 23% | 8% | 0%
COc1ccc(NC(=O)CSc2nc3c(c(-c4cccs4)c2C#N)CN(C)CC3)cc1OC | ? | -15% | ? | 29µM* | -11% | -19%
Cn1c(=O)c2cc(NC(=S)NC3CCCCC3)ccc2n1Cc1ccc(F)cc1 | ? | -16% | -3 | -13% | nt | 4%
CCCN(C)CCCOc1cc2nc(N3CCCN(C)CC3)nc(NC3CCN(C)CC3)c2cc1OC | 13µM* | nt | nt | 8.9µM* | nt | nt
Cc1ccc(-c2cc(C(=O)NCc3cnn(C)c3C)c3ccccc3n2)cc1C | 18µM* | nt | nt | ? | nt | nt
O=S(=O)(c1ccccc1)N1CCC2(CCCN(Cc3cc(C(F)(F)F)cc(C(F)(F)F)c3)C2)CC1 | ? | nt | nt | -1% | nt | nt
CCN(CC)CCOc1nnc(-c2ccc(C)cc2)c2ccccc12 | 15µM* | -7% | -57* | ? | -5% | -8%
O=C(Cn1cncn1)N/N=C/c1ccccc1O | 13µM* | -21% | 37 | 15µM* | ? | 0%
COc1ccc(CCC(=O)NC2CC(=O)N(c3ccc(C)c(C)c3)C2)cc1 (stereo not drawn) | -18% | nt | nt | -2% | nt | nt
CC(=O)Nc1cccc(NC(=S)Nc2ccc(F)c(Cl)c2)c1 | ? | -6% | -7 | 16µM* | 2% | -1%
CCCN1CCN(C(=O)c2cnn(-c3ncc4c(n3)-c3ccccc3CCC4)c2COC)CC1 | -18% | nt | nt | 15%[9.04 µM] | nt | nt
COc1ccc2c(c1)c1c(c(=O)n(-c3ccc(C)cc3)c(=O)n1CC(=O)NCc1ccc(C)cc1)n2C | 6.5µM* | nt | nt | 7.3µM* | nt | nt
CC(C)(C)c1nc(SCC(=O)Nc2nc3c(s2)CCCC3)c2ccccc2n1 | 12µM* | ? | -4 | 15µM* | 3% | 1.4µM*
Cc1ccc(C(=O)N(Cc2ccco2)Cc2ccco2)cc1 | ? | nt | nt | -11% | nt | nt
CCOC(=O)c1c(NC(=O)c2ccco2)sc2c1CCCC2 | ? | 18% | 17 | ? | 2% | 12%
CCOC(=O)CNC(=O)CSc1nc(Cc2cccs2)nc2ccccc12 | ? | -15% | -11 | ? | -5% | -2%
O=C(O)c1ccccc1C(=O)Nc1cccc([N+](=O)[O-])c1 | -7% | -4% | -15 | -1% | -3% | -1%
CCN(CC)CCOc1nnc(-c2ccc(OC)cc2)c2ccccc12 | ? | -14% | -4 | ? | -19% | 1%
COc1ccc(C(=O)/C=C/NCc2ccc(F)cc2)cc1OC | ? | -21% | nt | -3% | ? | -29%
Cc1ccc2c(c1)c(=O)c1ccccc1n2CCCC(=O)Nc1ccc(C)c(C)c1 | 23µM* | nt | nt | 23µM* | nt | nt
CN1CCN(CCCNC(=O)c2ccc3c(c2)N(Cc2ccccc2)CCS3)CC1 | ? | -16% | -27 | 21µM* | 2% | -4%
COc1ncc2nc(-c3ccc(Cl)cc3)c(=O)n(C[C@H]3CCCO3)c2n1 | -6% | nt | nt | 10% | nt | nt
SMILES | TDP1 cell noCPT | HT1080NT lethal | IL-1B inflam inh | DT40 TDP1 CPT | ELG1 DNA repair | HT1080 IDH1KD tx
CCOC(=O)c1cccc(NC(=O)N2CC=C(c3c[nH]c4ccccc34)CC2)c1 | 21µM* | nt | nt | ? | nt | nt
O=c1[nH]c2cc3c(cc2cc1C(c1nnnn1C1CCCC1)N1CCCc2ccccc21)OCCO3 (stereo not drawn) | -13% | -1% | 1 | -1% | -14% | 1%
COc1ccccc1CNc1cc(-c2ccccc2OC)ncn1 | 2.9µM* | nt | nt | 4.6µM* | nt | nt
CCCCC(=O)Nc1nc(C)c(-c2csc(Nc3cc(OC)ccc3OC)n2)s1 | ? | -9% | -25 | 6.5µM* | 18µM* | ?
CCN(CC)c1nc(SCCOC(=O)Nc2ccccc2)nc(N(CC)CC)n1 | ? | ? | -20 | 18µM* | -14% | ?
COc1ccc(N(CC(=O)Nc2cc(OC)ccc2OC)S(=O)(=O)c2c(C)nn(C)c2C)cc1 | ? | -24% | ? | 21µM* | -7% | -17%
CC1C=CCC2C(=O)N(c3cccc(C(=O)NCc4ccccc4)c3)C(=O)C12 (stereo not drawn) | 5% | 11% | 6 | -5% | -9% | 5%
Cc1ccc(C)c(NC(=O)CN(C)C(=O)c2ccc(COc3ccccc3)cc2)c1 | ? | -10% | -20 | ? | nt | -19%
CC[N+](CC)(CC)CCOc1ccc(/C=C\c2ccccc2)cc1 | 2.1µM* | nt | nt | 2.7µM* | nt | nt
Cc1cccc(C)c1NC(=O)NN(C(=O)c1ccccc1)C(C)(C)C | -10% | -6% | -10 | -26% | -10% | -6%
COc1ccccc1CCNC(=O)c1cc(-c2ccncc2)nc2ccc(Br)cc12 | 21µM* | 1% | -3 | ? | ? | -4%
COc1ccc(CNC(=O)c2cnn(-c3ncc4c(n3)-c3ccccc3CC4)c2C)cc1OC | -13% | nt | nt | 5%[9.04 µM] | nt | nt
C[C@H]1CN([C@@H](C)CO)C(=O)Cc2cc(NS(=O)(=O)c3cccs3)ccc2O[C@H]1CN(C)S(=O)(=O)c1cn(C)cn1 | -1% | 11% | 30 | -7% | ? | 1%
CCOc1ccccc1NC(=O)COC(=O)c1cn(CC)c2nc(C)ccc2c1=O | ? | nt | nt | 18µM* | nt | nt
CCOC(=O)c1cc(-c2ccccc2)n(CCCC(=O)Nc2cccc(C)c2C)c1C | ? | nt | nt | 16µM* | nt | nt
NC(N)=NCCNS(=O)(=O)c1cccc2cnccc12 | -6% | nt | nt | 0% | nt | nt
COc1ccccc1CCCNC(=O)C1CCC(=O)N(CCc2cccc(F)c2)C1 (stereo not drawn) | 18µM* | 3% | 11 | ? | 4% | 6%
O=C(CC1(CC2=NS(=O)(=O)c3ccccc3N2)CCCC1)NCCc1ccccc1 | ? | -10% | -12 | 15µM* | -23% | -6%
CCn1ccc2cc(S(=O)(=O)N3CCC(C(=O)NCc4ccc(OC(C)C)cc4)CC3)ccc21 | -28% | nt | nt | ? | nt | nt
CC(C)(C)N(NC(=O)Nc1ccc(F)cc1)C(=O)c1ccccc1 | -14% | 2% | -13 | -6% | 7% | -3%
